Experimental findings from PubChem BioAssay (Tox21) are described below.

Several values for one entry are separate records, joined by “and”; a condition that tells them apart may be missing. Equal values may be shown once. Results filed as inconclusive are left out. Some structures have more than one record in an assay (separate samples or runs), and their calls can disagree. Activity calls are given as the source filed them. Unless noted, calls come from the whole dose curve; as a rule, active = well fitted curve in the direction sought with a large enough effect in the repeat runs; inconclusive = weak or mixed curves; inactive = no such curve, though single readings can be large; an effect the other way counts as inactive or inconclusive.

Assay [1] is described as follows: qHTS assay to identify small molecule antagonists of the thyroid receptor (TR) signaling pathway (AID 743065). Note: nearly all actives have a fitted effect of over 55% in size. Note: potency is the fitted concentration of half-maximal effect. In outline:
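Antagonism measured as loss of luciferase signal in GH3 cells stably carrying a TRE-luciferase reporter, co-treated with compound and T3 (1 nM final) for 23.5 h at 37 C. Viability was read in the same well by CellTiter-Fluor.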
(In general: Quantitative high-throughput screening tests each substance at several concentrations.)

Assay [2] deals with thyroid hormone receptor (rat, GH3 cells). Nature of the assay: qHTS assay to identify small molecule agonists of the thyroid receptor (TR) signaling pathway (AID 743066; calls by dose curve).
Assay [3] has as its target Estrogen receptor (Homo sapiens) (UniProt P03372). Put plainly: qHTS assay to identify small molecule agonists of the estrogen receptor alpha (ER-alpha) signaling pathway using the BG1 cell line (AID 743079). Note: nearly all actives have a fitted effect of over 20% in size. Note: potency is the fitted concentration of half-maximal effect.
Assay [4] can be described thus: qHTS assay to identify small molecule antagonists of the estrogen receptor alpha (ER-alpha) signaling pathway using the BG1 cell line - cell viability counter screen (AID 743081).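 Note: compound given together with 17beta-estradiol as the ER stimulus; series mostly up to about 70 µM; nearly all actives have a fitted effect of over 45% in size.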
In another assay the target is Aromatase (Homo sapiens) (UniProt P11511). Put plainly: qHTS assay to identify aromatase inhibitors (AID 743083). Note: nearly all actives have a fitted effect of over 55% in size. Note: potency is the fitted concentration of half-maximal effect.
In assay [5] the target is Aryl hydrocarbon receptor (Homo sapiens) (UniProt P35869). Put plainly: qHTS assay to identify small molecule that activate the aryl hydrocarbon receptor (AhR) signaling pathway (AID 743085).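 For activation: HG2L7.5c1 human HepG2 liver cells with stably integrated DRE-driven firefly reporter; series mostly up to about 70 µM.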 Note: nearly all actives have a fitted effect of over 15% in size. Note: potency is the fitted concentration of half-maximal effect. In outline: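 Stably transfected human liver carcinoma cells (HG2L7.5c1; 20 DRE-firefly luciferase) were incubated 5 h, dosed, and kept 24 h at 37C. Agonism was scored from increased luciferase luminescence.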

A short description of assay [6]: qHTS assay to identify small molecule antagonists of the peroxisome proliferator-activated receptor gamma (PPARg) signaling pathway - cell viability counter screen (AID 743194). Note: nearly all actives have a fitted effect of over 55% in size. In outline:
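Viability was measured as CellTiter-Glo luminescence in GeneBLAzer PPARg UAS-bla HEK293H cells. These cells had been exposed 17 h at 37 C to compounds together with rosiglitazone at 50 nM final, with the beta-lactamase readout taken in the same wells.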

The nature of assay [7]: qHTS assay for small molecule agonists of the antioxidant response element (ARE) signaling pathway - cell viability counter screen (AID 743203; calls by dose curve; note: nearly all actives have a fitted effect of over 55% in size; note: potency is the fitted concentration of half-maximal effect). In outline:
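Viability counter screen: CellTiter-Glo luminescence, read after 30 min at room temperature, in ARE-bla HepG2 wells. Compound exposure lasted 16 h at 37C/5% CO2, following a 5 h pre-incubation of the cells after plating.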

The nature of assay [8]: qHTS assay for small molecule activators of the heat shock response signaling pathway - cell viability counter screen (AID 743209). Note: nearly all actives have a fitted effect of over 50% in size. Note: potency is the fitted concentration of half-maximal effect. In outline:
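Cytotoxicity counter screen run in the same wells as the heat-shock bla reporter assay: HeLa HSE-bla cells, 5 h compound exposure at 37 C, viability read by CellTiter-Glo luminescence.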

Assay [9] in a line: qHTS assay to identify small molecule agonists of the peroxisome proliferator-activated receptor delta (PPARd) signaling pathway - cell viability counter screen (AID 743211). Note: nearly all actives have a fitted effect of over 55% in size. Note: potency is the fitted concentration of half-maximal effect. In outline: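 In the same wells used for beta-lactamase reporter measurement, cytotoxicity is scored by CellTiter-Glo. HEK293H PPARd-bla cells receive compound for 17 h at 37C following a 5 h settling period.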

The nature of assay [10]: qHTS assay to identify small molecule antagonists of the estrogen receptor alpha (ER-alpha) signaling pathway - cell viability counter screen (AID 743074; calls by dose curve;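 note: HEK293 cells carrying ER-alpha-UAS-bla reporter stimulated with 17beta-estradiol; nearly all actives have a fitted effect of over 45% in size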; note: potency is the fitted concentration of half-maximal effect).
The nature of assay [11]: qHTS assay to identify aromatase inhibitors - cell viability counter screen (AID 743084). Note: potency is the fitted concentration of half-maximal effect.
A short description of assay [12]: qHTS assay to identify small molecule that activate the aryl hydrocarbon receptor (AhR) signaling pathway - cell viability counter screen (AID 743086). Note: series mostly up to about 70 µM; nearly all actives have a fitted effect of over 45% in size. A digest of the protocol: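 Cytotoxicity counter screen: CellTiter-Fluor signal (30 min, 37 C) in 4000 HepG2 cells/well carrying the DRE-luciferase reporter, following 24 h compound exposure at 37 C.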
Assay [13] in a line: qHTS assay for small molecule agonists of the antioxidant response element (ARE) signaling pathway (AID 743202; active = well fitted activation curve with a large enough effect in the signal ratio in the repeat runs, not every such curve was filed as active; the % refers to the signal ratio; note: potency is the fitted concentration of half-maximal effect). In outline: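 After 16 hours of compound treatment at 37 C, HepG2 cells with a stably integrated ARE-driven beta-lactamase reporter were loaded 2 hours at room temperature with LiveBLAzer B/G FRET substrate and fluorescence intensity measured.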
A short description of assay [14]: qHTS assay for small molecule activators of the heat shock response signaling pathway (AID 743210; active = well fitted activation curve with a large enough effect in the signal ratio in the repeat runs, with a control signal flat, not every such curve was filed as active; the % refers to the signal ratio; note: potency is the fitted concentration of half-maximal effect; for activation: series mostly up to about 63 µM). A digest of the protocol: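 Compound exposure lasted 5 h at 37 C in HeLa cells carrying a heat-shock-element-driven beta-lactamase reporter. Read-out: fluorescence intensity after 2.5 h room-temperature loading with LiveBLAzer B/G FRET substrate.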
In assay [15] the target is Estrogen receptor (Homo sapiens) (UniProt P03372). Nature of the assay: qHTS assay to identify small molecule agonists of the estrogen receptor alpha (ER-alpha) signaling pathway (AID 743075; calls by dose curve;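 note: HEK293 GripTite cells with ER-alpha and UAS-driven beta-lactamase reporter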).
Assay [16] is described as follows: qHTS assay to identify small molecule antagonists of the estrogen receptor alpha (ER-alpha) signaling pathway using the BG1 cell line (AID 743080; calls by dose curve;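 note: BG1 cells stimulated with 17beta-estradiol alongside compound; series mostly up to about 70 µM; nearly all actives have a fitted effect of over 25% in size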). A digest of the protocol:
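Seeding, 24 h rest, compound transfer from DMSO, 17beta-estradiol addition, 21.5 h incubation, CellTiter-Fluor (30 min, 37 C), then ONE-Glo (30 min, room temperature): this sequence was run on BG1-Luc-4E2 reporter cells.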

Assay [17] deals with Peroxisome proliferator-activated receptor gamma (Homo sapiens) (UniProt P37231). Nature of the assay: qHTS assay to identify small molecule agonists of the peroxisome proliferator-activated receptor gamma (PPARg) signaling pathway (AID 743094; active = well fitted activation curve with a large enough effect in the signal ratio in the repeat runs, not every such curve was filed as active; the % refers to the signal ratio). In outline: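 Agonist activity was taken from a beta-lactamase reporter (FRET substrate, 1 h at room temperature) in HEK293H cells carrying a PPARg UAS-bla construct. Compounds in DMSO were incubated 17 h at 37C after a 5 h cell pre-incubation.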
Sequence of Peroxisome proliferator-activated receptor gamma (Homo sapiens) (P37231 whole entry, looked up): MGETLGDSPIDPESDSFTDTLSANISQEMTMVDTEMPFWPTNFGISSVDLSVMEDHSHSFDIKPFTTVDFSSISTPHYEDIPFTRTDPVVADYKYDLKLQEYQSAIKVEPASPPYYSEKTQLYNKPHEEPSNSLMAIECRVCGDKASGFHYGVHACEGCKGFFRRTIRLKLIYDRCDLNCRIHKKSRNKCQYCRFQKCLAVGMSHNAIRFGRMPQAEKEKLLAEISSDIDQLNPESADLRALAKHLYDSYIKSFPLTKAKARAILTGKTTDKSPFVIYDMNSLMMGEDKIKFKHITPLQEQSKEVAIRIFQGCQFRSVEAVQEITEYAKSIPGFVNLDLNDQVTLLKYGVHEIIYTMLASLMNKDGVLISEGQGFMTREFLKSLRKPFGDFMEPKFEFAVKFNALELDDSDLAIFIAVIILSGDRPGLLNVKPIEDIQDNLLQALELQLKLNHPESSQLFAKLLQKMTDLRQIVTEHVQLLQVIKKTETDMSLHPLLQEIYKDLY

Sequence of Aryl hydrocarbon receptor (Homo sapiens) (P35869 whole entry, looked up): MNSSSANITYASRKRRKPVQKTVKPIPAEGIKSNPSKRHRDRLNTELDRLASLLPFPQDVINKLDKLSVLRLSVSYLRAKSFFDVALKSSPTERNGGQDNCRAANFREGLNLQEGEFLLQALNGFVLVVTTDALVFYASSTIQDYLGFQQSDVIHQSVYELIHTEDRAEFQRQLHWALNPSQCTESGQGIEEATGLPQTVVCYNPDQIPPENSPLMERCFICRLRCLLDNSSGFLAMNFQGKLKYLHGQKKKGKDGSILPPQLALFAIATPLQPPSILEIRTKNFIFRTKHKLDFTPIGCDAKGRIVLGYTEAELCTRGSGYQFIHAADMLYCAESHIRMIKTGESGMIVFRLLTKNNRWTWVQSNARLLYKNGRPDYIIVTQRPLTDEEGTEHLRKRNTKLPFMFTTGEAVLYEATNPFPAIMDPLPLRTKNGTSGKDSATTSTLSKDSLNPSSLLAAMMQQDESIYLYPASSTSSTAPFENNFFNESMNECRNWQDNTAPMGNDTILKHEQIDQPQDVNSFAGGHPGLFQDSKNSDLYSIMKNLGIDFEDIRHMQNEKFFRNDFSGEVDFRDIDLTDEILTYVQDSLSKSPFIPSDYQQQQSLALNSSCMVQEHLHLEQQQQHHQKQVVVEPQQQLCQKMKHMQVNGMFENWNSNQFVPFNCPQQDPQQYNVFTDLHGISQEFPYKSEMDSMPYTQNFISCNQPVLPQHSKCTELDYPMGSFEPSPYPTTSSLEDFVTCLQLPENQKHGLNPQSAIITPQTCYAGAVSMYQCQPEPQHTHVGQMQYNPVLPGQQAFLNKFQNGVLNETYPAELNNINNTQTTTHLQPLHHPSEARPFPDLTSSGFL
Sequence of Estrogen receptor (Homo sapiens) (P03372 whole entry, looked up): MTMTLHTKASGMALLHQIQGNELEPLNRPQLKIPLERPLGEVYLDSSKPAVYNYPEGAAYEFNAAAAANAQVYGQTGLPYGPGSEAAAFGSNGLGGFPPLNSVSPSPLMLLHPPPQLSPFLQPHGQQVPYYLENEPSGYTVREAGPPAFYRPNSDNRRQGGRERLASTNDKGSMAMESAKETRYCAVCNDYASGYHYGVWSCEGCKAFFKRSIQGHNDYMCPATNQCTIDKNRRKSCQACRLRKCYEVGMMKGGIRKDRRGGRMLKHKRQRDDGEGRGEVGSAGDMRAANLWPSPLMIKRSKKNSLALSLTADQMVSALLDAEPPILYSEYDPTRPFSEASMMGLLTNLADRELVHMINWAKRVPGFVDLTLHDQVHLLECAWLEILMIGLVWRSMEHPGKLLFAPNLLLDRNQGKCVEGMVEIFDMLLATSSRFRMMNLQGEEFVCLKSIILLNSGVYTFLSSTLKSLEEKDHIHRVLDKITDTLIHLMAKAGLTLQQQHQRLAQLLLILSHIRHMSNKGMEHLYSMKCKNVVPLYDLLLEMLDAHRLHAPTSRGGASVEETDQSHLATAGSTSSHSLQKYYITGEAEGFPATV
Sequence of Aromatase (Homo sapiens) (P11511 whole entry, looked up): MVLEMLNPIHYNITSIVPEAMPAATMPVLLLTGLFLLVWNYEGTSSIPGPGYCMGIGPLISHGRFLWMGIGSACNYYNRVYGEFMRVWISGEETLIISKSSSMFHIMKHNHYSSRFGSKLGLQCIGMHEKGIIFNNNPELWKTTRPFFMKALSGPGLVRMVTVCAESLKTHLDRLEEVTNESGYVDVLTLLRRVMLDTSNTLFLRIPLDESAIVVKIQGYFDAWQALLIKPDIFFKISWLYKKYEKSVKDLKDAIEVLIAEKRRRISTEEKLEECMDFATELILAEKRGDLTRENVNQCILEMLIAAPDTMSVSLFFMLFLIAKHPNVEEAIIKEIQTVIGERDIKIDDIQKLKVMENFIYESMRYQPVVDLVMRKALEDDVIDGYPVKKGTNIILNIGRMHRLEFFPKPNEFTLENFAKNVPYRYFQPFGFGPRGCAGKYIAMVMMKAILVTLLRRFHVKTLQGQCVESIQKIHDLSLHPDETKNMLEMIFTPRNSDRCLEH

For the molecule `Nc1ccc2cc3ccccc3cc2c1`, the Potency result (in assay [1]; in assay [2]; in assay [4]; in the assay with Aromatase (Homo sapiens); in assay [6]; in assay [7]) was “inactive” in each case. Also, the Potency entry in assay [8] and in assay [9] was “inactive” each time. Moreover, the Potency is 9.86 µM (active) and 24.3 µM (active) in [3]; 62.2 µM (active) and 8.63 µM (active) in [5].

As for `COc1ccc(COC(C)=O)cc1`, the Potency result (in assay [1]; in assay [2]; in [10]; in assay [4]; with Aromatase (Homo sapiens); in [11]) was “inactive” throughout. In addition, the Potency entry in assay [5], in assay [12], in assay [13], in [7], in assay [8] and in assay [9] was “inactive” throughout. Also, the Potency result in assay [14] is “inactive and 54.9 µM (active)”.

Regarding `Oc1c(Cl)cc(Cl)c(Cl)c1Cc1c(O)c(Cl)cc(Cl)c1Cl`, the Potency in [1] was 10.6 µM (active) and 2.43 µM (active) and 1.93 µM (active); in assay [10] it was 24.5 µM (active) and 4.9 µM (active); in the assay with Aromatase (Homo sapiens), 10.6 µM (active) and 5.43 µM (active) and 6.11 µM (active); in assay [11] it was 6.09 µM (active); in [7] it was 24.3 µM (active) and 8.63 µM (active) and 8.41 µM (active); in [8], 21.8 µM (active) and 21.9 µM (active) and inactive. Moreover, in [9], the Potency was 27.5 µM (active) and 13.3 µM (active). Besides, the Potency entry in assay [2], in assay [4], in assay [5] and in assay [12] was “inactive” each time.

For `CC(C)(c1ccccc1)c1ccc(Nc2ccc(C(C)(C)c3ccccc3)cc2)cc1`, the Potency entry in assay [1], in [2], in assay [15], in assay [3], in assay [16] and in assay [4] was “inactive” throughout. Further, the Potency result (with Aromatase (Homo sapiens); in assay [11]; in [5]; in assay [12]; in [6]; in assay [7]) was “inactive” in each case. In addition, the Potency result in [8] and in [9] was “inactive” each time.

Turning to `CC(N)=O`, the Potency entry (in [1]; in assay [2]; in [10]; in assay [4]; with Aromatase (Homo sapiens); in [11]) was “inactive” throughout. The Potency result in assay [5], in [12], in assay [17], in assay [13], in assay [7] and in [14] was “inactive” each time.

`c1ccc2c(c1)-c1cccc3c1c-2cc1ccccc13`: the Potency result (in assay [10]; in assay [3]; in [16]; in assay [4]; in the assay with Aromatase (Homo sapiens); in assay [11]) was “inactive” each time. Moreover, the Potency result in assay [12], in assay [6], in assay [7], in [8] and in [9] was “inactive” in each case. In addition, the Potency in [5] is 8.43 µM (active) and 6.86 µM (active); in assay [13] it was 1.34 µM (active).

Take `CC(C)(C)c1ccccc1`: the Potency entry in [10], in assay [4], in [13], in assay [8], in assay [14] and in assay [9] was “inactive” in each case.
